Experimental data as given in PubChem BioAssay AID488969 (Vanderbilt High Throughput Screening Facility, 2010).
Over roughly 110,000 compounds, “z-score” has its median near -0.1; the highest 2% begin near 2. Many of the other results were omitted from the sample, so the highest values are more common in it than they were. Active and inactive are the calls of the source.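 Rule for the calls: active = z-score in the third read window above 3 or below -3; inactive = the rest.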

biological target: Metabotropic glutamate receptor 8 (Rattus norvegicus) (UniProt P70579); experiment: rat mGluR8 modulators via GIRK flux, primary screen, cell-based, thallium flux, HTS (AID 488969); details: HEK293 rat mGluR8, GIRK (G protein-gated inwardly rectifying potassium channel) thallium flux, FluoZin2; at 10 µM; stronger effect = higher value; submaximal glutamate (EC20) added with thallium
Sequence (P70579 whole entry, looked up): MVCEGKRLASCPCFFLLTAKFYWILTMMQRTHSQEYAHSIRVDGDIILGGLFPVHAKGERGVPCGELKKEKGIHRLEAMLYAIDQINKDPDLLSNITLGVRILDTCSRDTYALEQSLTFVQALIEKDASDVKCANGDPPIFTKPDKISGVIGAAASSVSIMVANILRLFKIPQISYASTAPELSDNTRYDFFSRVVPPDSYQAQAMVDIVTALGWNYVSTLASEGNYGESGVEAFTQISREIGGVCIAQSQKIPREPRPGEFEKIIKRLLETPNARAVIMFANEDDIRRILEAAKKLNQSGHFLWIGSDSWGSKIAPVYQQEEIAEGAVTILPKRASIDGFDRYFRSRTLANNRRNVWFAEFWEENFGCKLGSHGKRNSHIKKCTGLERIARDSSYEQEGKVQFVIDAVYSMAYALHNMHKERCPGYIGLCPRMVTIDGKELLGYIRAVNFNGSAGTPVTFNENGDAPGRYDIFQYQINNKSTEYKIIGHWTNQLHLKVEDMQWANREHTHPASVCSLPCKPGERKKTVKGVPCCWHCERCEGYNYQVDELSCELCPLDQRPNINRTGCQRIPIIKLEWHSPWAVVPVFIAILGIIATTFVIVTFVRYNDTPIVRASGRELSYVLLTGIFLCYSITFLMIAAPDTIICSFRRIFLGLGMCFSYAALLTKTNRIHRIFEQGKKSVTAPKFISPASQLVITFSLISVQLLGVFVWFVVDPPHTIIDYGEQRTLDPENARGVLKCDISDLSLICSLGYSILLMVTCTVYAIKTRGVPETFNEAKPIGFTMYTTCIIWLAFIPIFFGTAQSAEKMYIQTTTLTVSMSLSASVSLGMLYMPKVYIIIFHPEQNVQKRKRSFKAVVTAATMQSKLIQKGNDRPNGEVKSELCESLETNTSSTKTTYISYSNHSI

SMILES | z-score
CCOc1cc(C2NN=C(c3ccc(C)cc3)S2)ccc1O (stereo not drawn) | 8.33 (active)
CCOC(=O)N1CCN(C(=O)c2ccc3c(=O)n(Cc4ccc(OC)cc4)c(=S)[nH]c3c2)CC1 | -0.232
COc1ccc(/C=N/OCC(=O)N(Cc2ccc(OC)cc2)c2ccccc2C(=O)O)cc1 | -0.615
O=C(/N=C1/c2ccccc2CN1c1ccccc1)Nc1ccccc1 | -0.236
CCc1ccc(OCC(O)CN2CCC(CN3C(=O)c4cccc5cccc(c45)C3=O)CC2)cc1 (stereo not drawn) | -0.57
COc1ccccc1NC(=O)CSc1nc(O)c(Cc2ccccc2)c(=O)[nH]1 | 0.381
CCSc1nnc(NC(=O)C(C)Sc2nc3ccccc3[nH]2)s1 (stereo not drawn) | 1.73
CCOC(=O)N1CCN(CC(O)COCc2ccc(OC)c(OC)c2)CC1 (stereo not drawn) | 0.0416
COc1cccc(-c2nnc(NC(=O)C3CCCCC3)o2)c1 | -0.375
CN1CCN(CC(=O)N2c3ccccc3C(C)(c3ccc(Cl)cc3)CC2(C)C)CC1 (stereo not drawn) | 3.21 (active)
COc1ccc2[nH]c(=O)c(CN(C(=O)c3ccccn3)c3ccccc3)cc2c1 | -0.101
CCOc1cc(-c2cc(-c3ccc(C)cc3)nc(N)c2C#N)ccc1O | -0.244
COC(=O)CSc1nc2ncccc2[nH]1 | 2.69
CC(C)CC(=O)NC(=S)NNC(=O)c1ccc([N+](=O)[O-])cc1 | 0.187
CCOc1nc(-c2ccc(C)cc2)ccc1-c1noc(COC)n1 | -0.156
CC(C)C(=O)Nc1ccccc1C(=O)OCC(=O)c1ccc2c(c1)OCCO2 | -0.424
CCCCNC(=O)CCCCCNS(=O)(=O)c1ccc(OC)cc1 | 1.14
O=C(Nc1ccc2c(c1)OCO2)C1CCN(Cc2cnn(-c3ccccc3)c2-n2cccc2)CC1 | -0.13
Cc1ccc(C(=O)CC(=O)COc2ccc(Cl)cc2)cc1 | 5.07 (active)
CCC1(C)Cc2c(sc3c2c(=O)n(C)c2nnc(SCc4ccccc4)n32)CO1 (stereo not drawn) | -0.196
C=CCn1c(=N)n(CC(O)COc2ccccc2OC)c2ccccc21 (stereo not drawn) | 1.12
Cc1ccc(N2C(N)=NC(N)=NC23CCCC3)c(C)c1 | 0.0847
CCOC(=O)C1C(=O)C=C(c2ccc(C)cc2)CC1c1ccco1 (stereo not drawn) | -0.0925
Cc1cccc(Oc2cc(NC(=O)c3ccccc3)cc([N+](=O)[O-])c2)c1 | -0.382

SMILES | z-score
Cc1ccccc1OCc1nc2ccccc2c(=O)n1/N=C/c1cccc([N+](=O)[O-])c1 | -0.0563
Cc1ccc2cccc(NC(=S)NC(=O)c3ccnn3C)c2n1 | 2.25
O=C1CN=C(Nc2cccc(C(F)(F)F)c2)N1C1CCCC1 | -2.95
C=CCNC(=S)N1CCN(c2ccc([N+](=O)[O-])cc2)CC1 | 2.09
CCOC(=O)c1sc(NC(=O)CN(CC)CC)c(C(=O)OCC)c1C | -0.132
COc1ccc(Sc2cc(C(F)(F)F)nc(-c3ccccn3)n2)cc1 | -0.417
COc1ccc(S(=O)(=O)N2CCOCC2)cc1NC(=O)c1ccccc1-c1ccc(C(F)(F)F)cc1 | -0.207
CCN(CC)c1ccc(C(=O)N/N=C(\C)c2ccc(OC)c(OC)c2)cc1 | 0.585
O=C(CCCOc1ccc(Cl)cc1Cl)Nc1ccncc1 | 2.21
O=c1cc(CO)occ1OCc1cccc(C(F)(F)F)c1 | 0.0103
CCNC(=O)NC(=O)C(C)Sc1nc2cc(C(=O)OC)ccc2c(=O)n1-c1ccccc1 (stereo not drawn) | 0.204
Cc1ccc(OCCCNC2CCCC2)cc1 | -0.0441
Cc1nnc(SCC(=O)Nc2ccc3c(c2)OCCO3)s1 | 0.669
CCOC(=O)c1sc(NC(=O)COC(=O)c2ccco2)nc1C | 0.0458
CC1=C(C(=O)OCC2CCCO2)C(c2ccc(C)o2)C2=C(CC(c3ccc(F)cc3)CC2=O)N1 (stereo not drawn) | -3.31 (active)
CN(C)CCCOC(=O)c1ccccc1Cl | 0.35
Cc1nc(/N=C(\N)NC(=O)N2c3ccccc3Sc3ccccc32)nc2ccccc12 | -0.0514
O=c1[nH]c2sc3c(c2c(=O)n1Cc1ccccc1)CCC3 | -0.117
CCn1nc2cc(C(=O)NCCc3cccs3)ccc2c1OC | -0.218
COc1ccc(/C=C2\CCOC2=O)cc1 | 0.296
CCn1c(SCc2ccc(Cl)cc2)nnc1-c1ccccc1 | 3.4 (active)
O=C(Nc1ccccc1C(F)(F)F)Nc1cccc2ccccc12 | 0.33
COC(=O)CSc1n[nH]c(-c2cccnc2)n1 | 2.21
Cc1c(NC(=O)C(C)OC(=O)c2cc(Cl)nc(Cl)c2)c(=O)n(-c2ccccc2)n1C (stereo not drawn) | 0.0979

SMILES | z-score
Cc1ccc(C(=O)N/N=C/c2ccc([N+](=O)[O-])s2)cc1 | -0.176
Cc1[nH]c2ccccc2c1CN1CCc2ccccc2C1 | 3.72 (active)
O=C(COC(=O)c1cccnc1Nc1cccc(C(F)(F)F)c1)NC1CCS(=O)(=O)C1 (stereo not drawn) | -0.275
CC1CCCCN1C/C=C/c1ccccc1[N+](=O)[O-] (stereo not drawn) | -0.203
Cc1cccc(-n2c(C)n[nH]c2=S)c1 | -0.139
CC(C)=C1C2CCC1C1C(=O)N(c3nc(-c4ccc(C(C)C)cc4)c(C)s3)C(=O)C21 (stereo not drawn) | -0.0235
COC(=O)c1ccccc1NC(=S)NC(=O)c1ccccc1 | 13.1 (active)
O=S(=O)(NCc1ccccn1)c1ccccc1 | -0.362
O=C(Nc1nnc(-c2ccc3c(c2)CCCC3)o1)c1ccc(Cl)cc1Cl | 15.6 (active)
CSCCNC(=O)c1ccc(C(C)(C)C)cc1 | -0.121
COc1ccc(-n2c(SCC(=O)Nc3ccc(C(=O)O)cc3)nnc2-c2cccs2)cc1 | 0.0972
CCn1nnc(NC(=O)COc2ccc(C3CCCCC3)cc2)n1 | 2.13
O=C(CSC1=NS(=O)(=O)c2ccccc21)Nc1ccccc1 | -0.326
CCOc1ccc(C(=O)/C=C/c2ccccc2C(F)(F)F)cc1 | -0.354
CN(CC(=O)Nn1cnnc1)S(=O)(=O)c1ccccc1 | -0.262
CCOc1ccc2nc(N3C(=O)/C(=C/c4ccccc4)NC3=S)sc2c1 | 3.66 (active)
Cc1c(NC(=O)c2cc(-n3cnnc3)ccc2Cl)cccc1-c1nc2ccccc2o1 | -0.115
S=C(N/N=C/c1ccccc1)N1CCOCC1 | 2.65
O=c1c2cc(Cl)ccc2[nH]c(=S)n1Cc1ccccn1 | 1.21
O=S(=O)(c1ccc(Cl)cc1)N1CCN(C(=S)Nc2ccc(F)c(Cl)c2)CC1 | 0.862
Cc1cccc2sc(N(CCN(C)C)C(=O)/C=C/c3cccs3)nc12 | -0.145
COc1ccc(C2CC(c3ccc(Cl)cc3)n3nc(N)nc3N2)cc1 (stereo not drawn) | 2.61
O=C(NNC(=O)c1sc2ccccc2c1Cl)Nc1ccc(Cl)cc1 | -0.0174
COC(=O)c1ccc2c(=O)n(Cc3ccco3)c(SCC(=O)Nc3ccc(C)c(Cl)c3)nc2c1 | 0.24

SMILES | z-score
S=c1[nH]nc(Cc2cccc3ccccc23)n1-c1ccccc1 | -0.324
Nc1cc(=O)[nH]c(=O)n1Cc1ccco1 | 0.299
O=C(NCCCN1CCC(Cc2ccccc2)CC1)C1CC(=O)N(C2CCCCCC2)C1 (stereo not drawn) | 1.25
CCCN(CCC)C(=S)NC(=O)c1ccc(Cl)cc1Cl | 14.4 (active)
Cc1cc(C)n(-c2nc(NCCC(C)C)c3c4c(sc3n2)COC(C)(C)C4)n1 | -0.867
Cn1c(=O)[nH]c(=O)c2c1nc(NCCCO)n2CCCc1ccccc1 | 0.0396
CCCCCn1c(=O)[nH]c2cc(C(=O)N3CCN(CC)CC3)ccc2c1=O | 0.0715
CS(=O)(=O)N(Cc1ccccc1)c1ccc(C(=O)NC2CCCCC2O)cc1 (stereo not drawn) | 0.252
Cc1ccc(-c2n[nH]c(=S)n2/N=C/c2cccn2C)cc1 | 1.02
CC(=O)Nc1ccccc1OCC(=O)c1ccc2c(c1)OCO2 | 2.07
CCc1ccc(N=c2c([N+](=O)[O-])nn(-c3ccccc3)n2O)cc1 | -0.133
CCCC(=O)NC(=S)Nc1ccccc1N1CCOCC1 | -0.0717
CNC(=S)SCCOc1ccccc1C | 0.297
CCCS(=O)(=O)N1CCCC(c2nc(-c3ccc(OC)cc3)no2)C1 (stereo not drawn) | 0.0798
CCn1c(-c2c[nH]c3ccccc23)n[nH]c1=S | -0.0356
CCN(CC)P1(=O)OC(c2cc(OC)c(OC)c(OC)c2)=Nc2c1c(C)nn2-c1ccccc1 (stereo not drawn) | -1.4
CC(=O)/C=C(\C)Nc1ccc(-c2cnc(-c3ccccc3)o2)cc1 | 0.0863
OCc1cc(CO)c(O)c(CCc2ccccc2)n1 | 0.171
O=C(CN1C(=O)c2cccc3cccc(c23)C1=O)N1CCN(c2ccccn2)CC1 | 8.64 (active)
O=C(NCC(c1cccs1)N1CCOCC1)c1ccccc1NS(=O)(=O)c1ccc(Cl)cc1 (stereo not drawn) | -0.359
N/C(=N\c1nc2ccccc2o1)NC(=O)c1ccccc1 | -0.339
COC(=O)C1=C(C)NC(C)=C(C(=O)OC)C1C(=O)OCC(=O)N1c2ccccc2CC1C (stereo not drawn) | 0.131
N#CCCN(Cc1cccnc1)C(=O)Nc1ccccc1 | -0.271
O=C(c1cc(-c2ccccc2)on1)N1CCCC1 | 3.32 (active)

SMILES | z-score
CCNC(=O)C1CCCN1S(=O)(=O)c1ccc(C)cc1 (stereo not drawn) | -0.513
C/C(=N\NC(=O)c1ccccc1)c1nc2ccccc2n1C | 3.71 (active)
O=S(=O)(Nc1ccc(N=Nc2ccccc2)cc1)c1ccccc1 | -0.241
COc1ccc(S(=O)(=O)N[C@@H](Cc2ccc(Cl)cc2)C(=O)N2CC[C@@]3(O)CCCC[C@H]3C2)cc1 | -0.0964
O=c1c2ccccc2nc(-c2ccc(Cl)cc2)n1C1CCS(=O)(=O)C1 (stereo not drawn) | -0.341
CC(C)(C)Nc1nc(Cl)nc(NC(C)(C)C)n1 | -0.0263
COc1ccc(OC)c(-c2c[n+](=O)c3c(n2[O-])CCCC3)c1 | 0.0184
CCOC(=O)c1cc(CC)sc1NC(=O)c1cc(OC)c(OC)c(OC)c1 | 0.399
CC(=O)Nc1ccc([N+](=O)[O-])cn1 | -0.229
COc1ccc(/C=N/NC(=O)c2nc(-c3ccccc3)cc(-c3ccccc3)n2)cc1OC | 0.42
CCn1c(COc2ccccc2C)nc2ccccc21 | -1.56
Cc1noc(C)c1C(=O)N1CCN(C(=O)c2sc3cc(Cl)ccc3c2Cl)CC1 | -0.676
OCCCc1nc2n(n1)C(c1ccccc1)C=C(c1ccccc1)N2 (stereo not drawn) | -0.449
O=C(COc1ccccc1Cl)NCCCN1CCOCC1 | 1.3
COc1ccc(OC)c(S(=O)(=O)NCc2csc(-c3ccccc3)n2)c1 | -0.245
Cn1c2c(c(O)c(-c3ccccc3)c1=O)C(=O)CC(C)(C)C2 | -0.119
O=c1oc2cc(OCc3ccc(F)cc3F)ccc2cc1-c1ccc2ccccc2n1 | -0.209
OCCCCNCc1ccc(OCc2ccc(Cl)cc2Cl)cc1 | 1.19
CCN(CC)S(=O)(=O)c1cccc(NC(=O)COc2ccc(C#N)cc2OC)c1 | -0.191
CCc1cccc(NC(=O)CCSCCC(=O)Nc2cccc(CC)c2)c1 | 3.02 (active)
COC(=O)c1ccc2nc(Nc3nc4ccc(F)cc4s3)sc2c1 | 0.254
CS(=O)(=O)N(CC(=O)NCc1ccco1)c1ccc(Cl)c(C(F)(F)F)c1 | 4.31 (active)
